Hits are enriched below; roughly 2% of the tested compounds scored in any of these assays.
IL2 activator – IL-2 activation; IL-2 activation reporter assay, cell-based qHTS; stimulated with anti-CD3/CD4/CD28 beads; in transgenic mouse T cells; activation, % (series mostly up to about 46 µM); hit rate 0.065% among 360,000; in the data active = activation above about 50%; inconclusive = mostly about 30% to 49%
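First, unstimulated transgenic mouse T cells were exposed to compound for 60 min. Next, anti-CD3/anti-CD4-coated beads with anti-CD28 were added. Finally, after 18 h at 37 degrees C, EGFP and DsRed were imaged.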
NPSR antagonist – antagonists of human neuropeptide S receptor cAMP signaling; Q6W5P4; CHO-NPSR cells, cAMP TR-FRET, antagonist mode; Potency, µM (top dose mostly 38.3 µM), hits mostly inhibitors; hit rate 1% among 220,000; note: nearly all actives have a fitted effect of over 50% in size
PKM2 act – activators of human pyruvate kinase M2 | P14618 | purified PKM2, Kinase-Glo ATP luminescence, activation; response scale: 0% is enzyme alone, no compound | Potency, µM (doses to about 57.5 µM), most hits filed as activators | hit rate 0.34% among 260,000 | AID 1631; note: nearly all actives have a fitted effect of over 55% in size
Target sequence (P14618 whole entry, looked up): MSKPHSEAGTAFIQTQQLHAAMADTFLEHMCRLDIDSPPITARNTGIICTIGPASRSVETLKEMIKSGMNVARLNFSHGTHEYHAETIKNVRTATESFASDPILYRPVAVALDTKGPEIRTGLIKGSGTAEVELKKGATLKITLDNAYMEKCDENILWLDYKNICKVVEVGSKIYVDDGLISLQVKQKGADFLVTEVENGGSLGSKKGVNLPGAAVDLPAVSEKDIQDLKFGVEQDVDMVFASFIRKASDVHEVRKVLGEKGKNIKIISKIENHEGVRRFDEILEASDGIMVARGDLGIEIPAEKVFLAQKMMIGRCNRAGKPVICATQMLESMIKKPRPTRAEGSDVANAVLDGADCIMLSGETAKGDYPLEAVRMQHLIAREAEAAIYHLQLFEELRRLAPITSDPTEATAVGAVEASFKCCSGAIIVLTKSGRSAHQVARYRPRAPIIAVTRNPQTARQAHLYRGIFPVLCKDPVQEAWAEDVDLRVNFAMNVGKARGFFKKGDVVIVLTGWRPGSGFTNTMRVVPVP
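ATP formation by purified human PK-M2, quantified via coupled luciferase luminescence after 1 h at room temperature with 0.1 mM ADP and 0.5 mM PEP final.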
ClpP mod – qHTS Assay for Activators of ClpP. ATP-dependent Clp protease proteolytic subunit (Bacillus subtilis (strain 168)), P80244. purified B. subtilis ClpP, FRET peptide cleavage, 20 min. Potency, µM (top dose mostly 57.5 µM). hit rate 1.9% among 340,000; active = well fitted falling curve with a large enough effect; inconclusive = small, poorly fitted or top-dose-only effect; inactive = no such curve, though single readings can be large or run the other way; note: the source files actives as falling curves though it sought activators and does not explain the sign; nearly all actives have a fitted effect of over 65% in size
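ClpP 10 microg/mL final, pH 8 Tris/KCl buffer with BSA, glycerol, Tween-20; compound pinned in; FRET-FV substrate; RT 20 min; Ex320/Em430; ΔFRET vs ADEP 5.8 microM, DMSO, no enzyme.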
A number is an active result; – = inactive; ? = inconclusive; · = no result given. Unless noted, calls come from the whole dose curve; as a rule, active = well fitted curve in the direction sought with a large enough effect; inconclusive = small, poorly fitted or top-dose-only effect, or another doubt; inactive = no such curve, though single readings can be large; an effect the other way counts as inactive or inconclusive.

SMILES	IL2 activator	NPSR antagonist	PKM2 act	ClpP mod
C[C@H](CO)N1C[C@H](C)[C@@H](CN(C)S(C)(=O)=O)Oc2c(NC(=O)Nc3ccccc3)cccc2C1=O	–	·	·	–
Cc1ccc2oc(-c3cccc(N)c3)nc2c1	–	–	–	·
Cc1ccc(C)c(NC(=O)C(CC(C)C)N2Cc3ccccc3C2=O)c1 (stereo unspecified)	·	·	·	–
C=CCNc1nc(NCc2cccc(OC)c2)c2sc(-c3ccccc3)cc2n1	–	·	·	20µM
Cc1cc(C)c2cc(C#N)c(N3CCCN(C(=S)NCCCN(C)C)CC3)nc2c1	–	·	·	·
O=C(Nc1nc(-c2cc3ccccc3o2)cs1)c1ccc(S(=O)(=O)N2CCCC2)cc1	–	–	–	–
O=C(c1cccs1)N1CCN(c2ccc(Cl)cc2)CC1	–	·	–	·
Cc1cc(C)cc(OCC(=O)Nc2ccc(N3CCN(S(C)(=O)=O)CC3)cc2)c1	–	–	–	–
COc1cc(-c2c(C#N)c(N)nc3c2CCCC3)ccc1O	–	–	–	–
CC1CCN(c2oc(-c3ccccc3Cl)nc2C#N)CC1	–	?	–	28µM
COC(=O)c1ccc(-c2nc3ccc(C)cc3o2)cc1	–	–	–	3.55µM
CCOC(=O)Cc1csc(NC(=O)c2cc(C)c(C)s2)n1	–	·	·	28.2µM
COc1cc2ccccc2cc1C(=O)OCC(=O)Nc1ccc(Br)cc1	·	·	·	–
CCOC(=O)CSc1ccc(-c2nc3cc(C)c(C)cc3[nH]2)cn1	–	–	–	32µM
CC(C)(C)c1ccc(OCC(=O)O/N=C(\N)c2ccncc2)cc1	–	·	·	16µM
COc1nc(-c2ccccc2)cc(-c2ccc(OC)c(OC)c2)n1	–	–	–	22µM
O=C(Nc1ccccc1)c1ccccc1CC[N+](=O)[O-]	–	–	–	–
Cc1nn(CCC#N)c2nc(-c3ccccc3)cc(C(F)(F)F)c12	–	–	–	31.6µM
CSc1nnc(-c2cccn(Cc3ccccc3)c2=O)o1	–	–	–	·
CCC1(C)Cc2c(c(=O)n(-c3ccccc3)c3ncnc(N)c23)CO1 (stereo unspecified)	–	–	–	15.8µM
CCCCn1c(N)c(N(CCOC)C(=O)c2ccc(Cl)c(S(=O)(=O)N3CCCCC3)c2)c(=O)[nH]c1=O	–	·	·	32µM
Cc1c(Cl)cccc1NC(=O)CSc1nc(=O)n(CCN2CCOCC2)c2c1CCC2	·	·	·	–
CS(=O)(=O)Nc1cccc(C2=NN(S(=O)(=O)c3ccccc3)C(c3ccco3)C2)c1 (stereo unspecified)	–	–	22.4µM	–
O=C(Cc1ccccc1)NNC(=O)C1CCCC1	–	–	–	–
Cc1ccc(-c2nc(NC(=O)CSc3nnc(C)s3)ns2)cc1	–	–	–	–
SMILES	IL2 activator	NPSR antagonist	PKM2 act	ClpP mod
COc1ccc(S(=O)(=O)NC(CC(=O)NC2CCCC2)c2ccco2)cc1 (stereo unspecified)	–	–	–	–
CN(C)c1ccc(-c2noc(-c3ccccc3O)n2)cc1	–	–	–	10µM
Cc1ccc(C(=O)C[n+]2ccc(-c3nnc4n3CCC4)cc2)cc1	–	–	–	11.2µM
O=S(=O)(c1ccccc1)N1CCN(C(=S)Nc2ccc(F)cc2)CC1	–	–	–	20µM
Cc1cc(SCC(=O)Nc2ccccc2C)nc(C)n1	–	–	–	–
c1ccc(-c2nc(-c3cccs3)[nH]c2-c2ccccc2)cc1	–	–	–	31.6µM
COC(=O)Cn1ccc(-c2ccc(Cl)cc2)c(C#N)c1=O	–	–	–	–
COc1cccc(CNC(=O)Cn2ccc([N+](=O)[O-])n2)c1	–	·	–	–
COc1ccccc1CC(=O)N1CCN(c2ccccn2)CC1	–	–	–	22µM
COc1ccc(S(=O)(=O)n2ccc(-c3cnc(-c4ccccc4)s3)n2)cc1	–	?	–	28µM
COc1ccc(OC)c(CNC(=O)c2ccc3nc(C(C)C)oc3c2)c1	·	·	·	31.6µM
CC1(C)CC2CC(C)(CN2C(=O)COC(=O)c2ccc(Cl)cc2N)C1 (stereo unspecified)	–	–	–	28µM
Nc1nc2c(ncn2[C@@H]2O[C@H](CNC(=O)[C@H](N)Cc3cncn3COCc3ccccc3)[C@@H](O)[C@H]2O)c(=O)[nH]1	–	·	·	–
O=c1oc2ccc(NS(=O)(=O)c3cccc4cccnc34)cc2s1	–	·	14.1µM	·
N#CC(C#N)=C1c2cc(S(=O)(=O)NCCO)ccc2-c2ccc(S(=O)(=O)NCCO)cc21	–	–	1.26µM	–

Screening data: PubChem BioAssay, National Center for Advancing Translational Sciences (NCATS)
